Experimental data reported in PubChem BioAssay AID493011 (Sanford-Burnham Center for Chemical Genomics, 2011).
About 1,400 (0.42%) of roughly 330,000 compounds were called active. What follows is part of a selection rich in actives, with near analogues and random picks from the rest. A number with no mark means an inactive call.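 Rule for the calls: active = at least 40% inhibition at 20 µM here, with at most 30% in a related deaminase screen; inactive = the rest.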

The compounds below were run against DNA dC->dU-editing enzyme APOBEC-3A (Homo sapiens) (UniProt P31941) (assay: APOBEC3A ssDNA deaminase inhibitors, primary screen, selectivity assay for APOBEC3G inhibitor project, biochemical, FAM/TAMRA oligo cleavage fluorescence (AID 493011;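 note: plate controls were A3A with DMSO for no effect and wells lacking A3A enzyme for full effect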)). Details: recombinant A3A, FAM/TAMRA ssDNA deamination fluorescence; at 20 µM; stronger effect = higher value.
Sequence of DNA dC->dU-editing enzyme APOBEC-3A (Homo sapiens) (P31941 whole entry, looked up): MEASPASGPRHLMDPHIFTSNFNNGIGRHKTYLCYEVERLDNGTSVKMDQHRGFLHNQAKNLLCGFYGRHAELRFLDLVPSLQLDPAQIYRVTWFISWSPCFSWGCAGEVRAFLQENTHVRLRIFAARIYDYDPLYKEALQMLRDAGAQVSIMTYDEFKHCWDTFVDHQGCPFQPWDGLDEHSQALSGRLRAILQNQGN

| Structure (SMILES) | inhibition |
| --- | --- |
| C/C(=N\NC(=O)C1(C)CC1(Br)Br)c1ccc(C)cc1C (configuration not stated) | 3.9% |
| CC(=O)Nc1ccc(NC(=O)CSc2nnc(C3CC3)n2-c2ccccc2)cc1 | 10.5% |
| CC(C)Oc1ccc(C(CC(=O)N2CCOCC2)C(C)C)cc1 (configuration not stated) | 2.91% |
| Cc1c(C)c2ccc(OCC(=O)N3CCN(c4cccc(Cl)c4)CC3)cc2oc1=O | 2.08% |
| COc1ccc(NC(=O)CN(C)C(=O)/C=C/c2cn(Cc3ccccc3)nc2-c2cccnc2)cc1 | 43.8% (active) |
| CCn1c(=O)c(=O)[nH]c2c(=O)oc3ccc(S(=O)(=O)Nc4ccc(OC)cc4)cc3c21 | -3.37% |
| CCS(=O)(=O)C1=NSC2=NC(=O)/C(=C\c3cc(C)n(-c4cccc(OC)c4)c3C)C(=N)N21 | -3.79% |
| CCN(CC)CCNCC(=O)Nc1ccc(Oc2ccccc2)cc1 | -4.52% |
| Cc1cccc(CCNS(=O)(=O)c2ccc(S(=O)(=O)NC3CCCC3)cc2)c1 | -4.37% |
| CCC(=O)c1ccc(OCC(O)CN2CC(C)OC(C)C2)cc1 (configuration not stated) | 0.408% |
| NS(=O)(=O)c1ccc(CNC(=O)c2cccc(Oc3ccccc3)c2)cc1 | -0.736% |
| Cc1ccc(COC(=O)CN2C(=O)NC3(CCCC3)C2=O)cc1 | 2.64% |
| CC(C)(C)C(=O)CSc1ccc(S(=O)(=O)N2CCCC2)cn1 | -1.15% |
| CC(O)C(NS(=O)(=O)c1ccc(Cl)cc1)C(=O)OCc1cc([N+](=O)[O-])cc2c1OCOC2 (configuration not stated) | -3.62% |
| CS(=O)(=O)c1ccc2c(c1)SC1=NC(=O)/C(=C/c3ccco3)C(=N)N12 | 41.6% (active) |
| CC(=O)NNc1cc(=O)c2c(=O)n(C)c(=O)n(C)c2[nH]1 | 2.94% |
| Cc1ccc(C(=O)N/N=C/c2cccc3ccccc23)cn1 | -4.44% |
| COc1ccc(Cc2nnc(N/N=C/c3ccccc3O)[nH]c2=O)cc1OC | -1.76% |
| CCCn1nnnc1NCc1ccc(OC)cc1 | -5.24% |

| Structure (SMILES) | inhibition |
| --- | --- |
| COc1ccc(CNc2nnnn2C)cc1 | 63.5% (active) |
| O=C(COC(=O)Cc1ccccc1F)NNC(=O)c1ccc(Cl)cc1 | 2.91% |
| CC(C)Cn1c(N2CCN(C(=O)/C=C/c3ccccc3)CC2)nc2ccccc21 | -1.07% |
| O=C(c1ccc(CS(=O)(=O)c2ccccc2)o1)N1CCN(c2ccccc2)CC1 | 40% (active) |
| COc1cccc(NC(=O)CN(C)C(=O)/C=C/c2cn(-c3ccccc3)nc2-c2cccs2)c1 | -4.72% |
| O=S(=O)(Nc1ccccc1N1CCOCC1)c1ccc(Cl)s1 | 2.47% |
| CCCCNC(=O)CSc1nc2ccc(NC(=O)CSc3nnc(COc4ccccc4C)n3C)cc2s1 | -2.55% |
| O=C(CN1C(=O)c2cccc3cccc(c23)C1=O)N1CCCCC1 | -1.16% |
| COc1ccccc1N(C)S(=O)(=O)c1ccc(Cl)c(C(=O)N2CCC(C(N)=O)CC2)c1 | 1.46% |
| CN1CCN(c2ccc(S(=O)(=O)N3CCOCC3)cc2NC(=O)CCc2ccccc2)CC1 | 3.6% |
| CC1C(c2ccccc2)=[N+]([O-])C2(CCCC2)N1O (configuration not stated) | 3.6% |
| COc1ccc(C2C3=C(CCCC3=O)N(CC(=O)O)C3=C2C(=O)CCC3)cc1 | -0.629% |
| Cc1nnc(N/N=C/c2ccccn2)[nH]c1=O | 42.1% (active) |
| COc1ccc(CN(C)C(=O)c2cc(-c3ccc(C)cc3C)nc3ccccc23)c(OC)c1OC | -0.735% |
| O=C(Nc1ccccc1)c1cc2ccccc2[nH]1 | 2.51% |
| CC1CCN(S(=O)(=O)c2ccc(S(=O)(=O)NCc3ccco3)cc2)CC1 | -4.88% |
| O=C(NNC(=O)c1cnccc1C(F)(F)F)c1ccc(Cl)cc1 | -3.45% |
| COc1ccc(-c2noc(CCC(=O)N3CCN(c4cccc(C)c4)CC3)n2)cc1 | 3.55% |
| CC1=NN(C(=O)CCCc2ccccc2)C(O)(C(F)(F)F)C1 (configuration not stated) | -5.39% |

| Structure (SMILES) | inhibition |
| --- | --- |
| CC(C)COP(=O)(c1ccc(N(C)C)cc1)C(Nc1ccccc1)c1cccnc1 (configuration not stated) | -0.443% |
| O=C(Nc1ccccc1N1CCOCC1)c1ccc(OCc2cscn2)cc1 | 3.65% |
| CC1(C)Oc2ccc3ccc(=O)oc3c2/C(=C/NCCO)C1=O | 55.6% (active) |
| CCCCNC(=O)CSc1nc2ccc(NC(=O)CSc3nnc(N)s3)cc2s1 | 75.7% (active) |
| CC(=O)Nc1ccc(NC(=O)C2CCCN(S(=O)(=O)c3ccc(Cl)cc3)C2)cc1 (configuration not stated) | 94.5% (active) |
| CCN(CC)CCCNC(=O)CCn1nc(-c2ccc(Cl)cc2)ccc1=O | 98.8% (active) |
| CC[C@]12c3[nH]c4cc(CCC(=O)N(C)C)ccc4c3CCN1C(=O)[C@@H](CC(=O)NCc1ccco1)C[C@@H]2C(=O)N1CCN(C(=O)c2ccco2)CC1 | 2.69% |
| Cc1ccc(NC(=O)COc2coc(CN3CCc4ccccc4C3)cc2=O)cc1Cl | -2.19% |
| CC[n+]1c(C)n(-c2ccccc2)c2ccc(NC(C)=O)cc21 | 60% (active) |
| CC(Oc1ccc(F)cc1)C(=O)Nc1cc(S(=O)(=O)N2CCOCC2)ccc1N1CCN(C)CC1 (configuration not stated) | 63.9% (active) |
| Cc1c(NC(=O)C(C)Oc2cccc(Cl)c2)c(=O)n(-c2ccccc2)n1C (configuration not stated) | 2.72% |
| C=CC1=C(C(=O)O)N2C(=O)[C@@H](NC(=O)/C(=N/OCC(=O)O)c3csc(N)n3)[C@H]2SC1 | 57.5% (active) |
| CC(=O)c1ccc(NC(=S)N(Cc2ccccc2)C(C)C2CC2)cc1 (configuration not stated) | 0.493% |
| CC(C)c1ccc(NC(=O)C2CCCN(S(=O)(=O)c3cccnc3)C2)cc1 (configuration not stated) | 3.03% |
| COCCCNC(NC(=O)c1ccc(OC)cc1)C(Cl)(Cl)Cl (configuration not stated) | -2.86% |
| CCOc1ccc(C2C3=C(CCCC3=O)N(CC(=O)O)C3=C2C(=O)CCC3)cc1 | 5.98% |
| CCN1C(=S)N[C@@H](CCc2ccccc2)[C@H](C(=O)OC)[C@H]1C | -3.49% |
| COc1ccc(S(=O)(=O)NCCCCOc2ccc(Cl)cc2)cc1 | -0.023% |
| CN(C)C(=O)Cn1c(=O)n(S(=O)(=O)c2ccccc2)c2ccccc21 | 0.322% |
